Out of some 13,000 compounds screened, about 3,200 (25%) showed an effect of 50% or more. This is one part of the list.
The compounds below were run on P. falciparum stage V gametocytes. Conditions: 48 h, 5 µM; inhibitor.
Design: BacTiter-Glo ATP luminescence viability of purified stage V gametocytes in 384-well plates, per cent inhibition versus DMSO
`C#CCN(Cc1ccc2nc(N)[nH]c(=O)c2c1)c1ccc(C(=O)N[C@@H](CCC(=O)O)C(=O)O)cc1` [TCMDC-131823] was tested, and the “% Inhibition” value was -7.091%. With `CC(C)C[C@H](NC(=O)c1cc2ccccc2s1)C(=O)N[C@H]1CCN(Cc2ccc(OC[C@@H]3CCCN3C)c(Cl)c2)C1` [TCMDC-140292] the “% Inhibition” value was 28.24%. With `Cc1cccc2[nH]c(-c3cccc(-c4ccc(NC(=O)Cc5ccccn5)cc4)c3)nc12` [TCMDC-132178] the “% Inhibition” value was -17.95%. In the case of `Cc1cc(=O)c2cc(-c3ccc(OC(F)(F)F)cc3)ccc2[nH]1` [TCMDC-137042], the “% Inhibition” value is reported as 32.81%. `O=C(C=Cc1ccc(Cl)c(Cl)c1)NCCCCCN1CCC(CCNC(=O)c2sc3ccccc3c2Cl)CC1` [TCMDC-139567] was tested, and the “% Inhibition” value was 38.26%. With `Cc1c(C(=O)C2CC2CN2CCC(N3CCCC3)CC2)sc2ccccc12` (stereo not drawn) [TCMDC-132577] the “% Inhibition” value was 31.52%. In the case of `O=C(NCCc1ccc(F)cc1)c1ccc(N2CCN(c3ccncc3)CC2)nc1` [TCMDC-134585], the “% Inhibition” value is reported as 1.059%. `Cc1cccc2[nH]c(-c3ccc(-c4ccc(CN5CCN(CCC#N)CC5)cc4)cc3)nc12` [TCMDC-133867] was tested, and the “% Inhibition” value was -11.37%. `NC(N)=NN=Cc1c2ccccc2c(Cl)c2c(Cl)cccc12` [TCMDC-137898] was tested, and the “% Inhibition” value was 83.04%. For `O=C(Nc1cccc(-c2ccc(-c3nc4ccc(F)cc4[nH]3)cc2)c1)c1ccncc1` [TCMDC-136961], the “% Inhibition” value was -22.91%. For `O=C(NCCN1CCCC1)c1cc(-c2ccc(Cl)c(O)c2)c(-c2ccncc2)o1` [TCMDC-135295], the “% Inhibition” value was 13.58%. `CCCCCCOc1ccc2ccccc2c1CNCCCCCCNCc1c(OCCCCCC)ccc2ccccc12` [TCMDC-137963] was tested, and the “% Inhibition” value was 142.3%. With `COc1ccc2nccc(NC(=O)C3(O)CCC(NCc4ncc5c(c4Cl)OCCO5)CC3)c2n1` (stereo not drawn) [TCMDC-141562] the “% Inhibition” value was 2.096%. `COC(=O)c1ccc(CC(C)NCC(O)c2cccc(OC(F)(F)F)c2)cc1` (centres unmarked) [TCMDC-131487] was tested, and the “% Inhibition” value was 26.86%. For `CCC(C)C#Cc1c(C)nc(N)nc1N` (stereo not drawn) [TCMDC-137729], the “% Inhibition” value was -55.19%. With `Cc1ccc(S(=O)(=O)N2CCCN(C(=O)c3cc(-c4ccccc4)n[nH]3)CC2)cc1` [TCMDC-125243] the “% Inhibition” value was 32.96%. `Cc1sc2nc(CN3CCCC3)nc(-n3c(NCCO)nc4ccccc43)c2c1C` [TCMDC-124811] was tested, and the “% Inhibition” value was 45.04%. In the case of `O=C1CCCN1CCCNCc1ccc(-c2cccc(-c3nc4ccc(C(F)(F)F)cc4[nH]3)c2)cc1` [TCMDC-132752], the “% Inhibition” value is reported as -22.52%. `Cc1ccc(Oc2ccccc2NC(=O)CCc2nc3ccccc3c(=O)[nH]2)cc1` [TCMDC-125459] was tested, and the “% Inhibition” value was 59.46%. For `Cn1cncc1C(=O)Nc1cccc(-c2ccc(-c3nc4ccccc4[nH]3)s2)c1` [TCMDC-137055], the “% Inhibition” value was 40.39%. In the case of `CC(c1cccc(S(=O)(=O)NCc2ccc(Cl)cc2Cl)c1)N1CCC(N2CCCCC2)CC1` (centres unmarked) [TCMDC-133564], the “% Inhibition” value is reported as -22.09%. `CC(=O)C1(c2ccccc2)CCN(CCC2(c3ccc(Cl)c(Cl)c3)CN(C(=O)C3CCCC3)CCO2)CC1` (stereo not drawn) [TCMDC-135325] was tested, and the “% Inhibition” value was -42.49%. `Cc1nnsc1C(=O)Nc1cccc(-c2cccc(-c3nc4ccccc4[nH]3)c2)c1` [TCMDC-137078] was tested, and the “% Inhibition” value was 82.4%. For `C=CCn1c(=N)n(CC(O)c2ccc(Cl)c(Cl)c2)c2ccccc21` (stereo not drawn) [TCMDC-125726], the “% Inhibition” value was 57.07%. For `Cc1ccc(Nc2nccc(Nc3ccc4c(c3)nc(Nc3cc(C(C)(C)C)on3)n4C)n2)cc1S(C)(=O)=O` [TCMDC-141889], the “% Inhibition” value was 96.33%. In the case of `CCc1ccc(O)c(-c2cc(C(=O)Nc3ccc(OC)c(Cl)c3)[nH]n2)c1` [TCMDC-125072], the “% Inhibition” value is reported as 5.954%. `NC(N)=NN=Cc1cc([N+](=O)[O-])ccc1Sc1ccccc1CO` [TCMDC-137883] was tested, and the “% Inhibition” value was 34.86%. In the case of `N#Cc1cccc(Nc2nccc(NCC(O)c3cccc(C(F)(F)F)c3)n2)c1` (centres unmarked) [TCMDC-136580], the “% Inhibition” value is reported as -40.58%. `Cc1sc2ncnc(Sc3nc4ccccc4[nH]3)c2c1C` [TCMDC-123835] was tested, and the “% Inhibition” value was 57.62%. With `COc1ccc(-c2cnc(N)c(-c3nc4ccc(Br)cc4[nH]3)c2)cc1` [TCMDC-133074] the “% Inhibition” value was -6.966%. With `C=C[C@H]1CN2CC[C@@H]1C[C@H]2[C@H](O)c1cc(-c2ccc(F)cc2)nc2ccc(OC)cc12` [TCMDC-141374] the “% Inhibition” value was 31.93%. With `CCc1nc(N)nc(N)c1-c1ccc2c(c1)CCCC2` [TCMDC-137366] the “% Inhibition” value was 1.403%. `COc1cc2nc(N3CCN(C(=O)c4cccc(I)c4)CC3)nc(N)c2cc1OC` [TCMDC-131895] was tested, and the “% Inhibition” value was 98.03%. In the case of `Cc1cccc2nc(-c3ccc(-c4cccc(CNCc5cnn(-c6ccccc6)n5)c4)s3)[nH]c12.O=C(O)C(F)(F)F` [TCMDC-132972], the “% Inhibition” value is reported as -22.07%. `Cc1cc(C(=O)Nc2ccc3c(c2)CCN3C2CCN(Cc3ccc4nsnc4c3)C2)no1` (centres unmarked) [TCMDC-135076] was tested, and the “% Inhibition” value was -30.56%.

— article PMC4552634, “A New Set of Chemical Starting Points with Plasmodium falciparum Transmission-Blocking Potential for Antimalarial Drug Discovery” (PLoS ONE, 2015)
